Source: PubChem BioAssay
Arbovirus anti = antivirals against arbovirus infection; arbovirus infection cell-based antiviral screen; inhibition, % at 10 µM; 0.37% of 200,000 active; in the data active = inhibition above about 30%
WT yeast gro inh = growth inhibition of WT yeast, mitochondrial fusion screen | mitochondrial fusion phenotypic screen, WT strain | inhibition, % at 10 µM | 2.1% of 190,000 active | AID 1362; in the data active = inhibition above about 58%; tested in S. cerevisiae
Lmaj promast = inhibitors of Leishmania major promastigote growth | Leishmania major promastigotes, resazurin fluorescence viability | inhibition, % at 10 µM | 9% of 200,000 active; in the data active = inhibition above about 50%;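 note: promastigotes grown with compound for 44 hours at 28 °C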
CHOP inh = CHOP inhibition in unfolded protein response; CHO-K1 CHOP-promoter luciferase, tunicamycin-induced, 15-18 h; inhibition, % at 10 µM; 3.8% of 220,000 active;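 active = compounds that reduced the stress-induced luciferase reporter signal by more than about 70% of percent inhibition, limit read from the data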;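 note: 0% = tunicamycin plus vehicle and 100% = wells without tunicamycin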
Active calls of the source: *; . = no result given. Hits are enriched below; roughly 12% of the tested compounds scored in any of these assays.

SMILES	Arbovirus anti	WT yeast gro inh	Lmaj promast	CHOP inh
c1ccc2c(c1)CCN2CCN1CCc2ccccc21	-4	-14	-7	44
CCOc1c2ccc(C(=O)N[C@H](C)C3CCCCC3)cc2nn1CC	4	10	11	11
O=C(CSc1ncc(-c2ccccc2)n1-c1ccccc1)NCc1ccco1	-1	3	3	29
CN(C)c1ccc(-n2cccc2)cc1	.	.	.	-5
CC(C)n1c(/C=C/c2ccccc2)nc2ccccc21	-4	34	50*	20
Cc1nonc1CN(C)C(=O)CC1C(=O)NCCN1Cc1ccccc1C(F)(F)F (centres undefined)	0	-19	-7	-2
Cc1cc(C)n(CCC(=O)N/N=C/c2c(O)ccc3ccccc23)n1	.	.	.	88*
Cc1cc(/C=N/NC(N)=S)c(C)n1-c1ccc(Br)cc1	-2	5	99*	-6
Cc1c(NC(=O)c2c(O)c3ccccc3n(C)c2=O)c(=O)n(-c2ccccc2)n1C	3	9	-4	19
O=C(Nc1ccc(-c2csc(Nc3cccc(C(F)(F)F)c3)n2)cc1)c1cc([N+](=O)[O-])cc(C(F)(F)F)c1	.	.	.	22
COc1ccc(S(=O)(=O)c2ccc(OC)cc2)cc1	-1	6	-7	12
O/N=C/c1ccn(-c2ccc(Br)cc2)c1	-12	3	92*	41
COC(=O)c1cc2c(ccn2-c2ccc(F)cc2)n1Cc1cccc(OC)c1	-8	-22	98*	41
O=C(COc1ccccc1[N+](=O)[O-])NNC(=O)Nc1cccc2ccccc12	-1	14	2	13
O=C(Nc1ccc(-c2cn3c(n2)SCC3)cc1)c1ccco1	.	.	.	-8
COC(=O)c1cc2c(C)nn(-c3ccccc3)c2s1	-2	6	-3	-53
CNCCCOc1cccc(Oc2ccccc2)c1	-30	22	99*	-12
COc1ccc(/C=C/C(=O)c2ccccc2)cc1COc1ccc(F)cc1	4	-8	60*	6
Cc1ccc2nc(Cl)c(/C=N/NC(=O)[C@H]3C[C@@H]3c3ccccc3)cc2c1	7	16	48	74*
O=c1c2c3c(sc2ncn1/N=C/c1ccc([N+](=O)[O-])o1)CCCC3	-36	-11	96*	57
Fc1cccc2sc(Nc3nc4cc5c(cc4s3)OCO5)nc12	9	24	60*	41
COc1cccc(/C=N/NC(=O)CSc2ccccc2C)c1O	-19	7	98*	50
CCS(=O)(=O)c1nc(S(=O)(=O)c2ccc(C)cc2)c(NCCCN(C)C)s1	2	-2	48	21
Cc1cc(C)cc(NC(=S)NN)c1	10	24	-2	-14
CCCCOc1ccc(CSC2=NCCN2)cc1[N+](=O)[O-]	-5	22	95*	35
SMILES	Arbovirus anti	WT yeast gro inh	Lmaj promast	CHOP inh
CCN(C(=O)COC(=O)c1[nH]c(=O)[nH]c(=O)c1N)c1ccccc1	5	-21	-7	-1
COc1ccc(C2SCCN2C(=S)Nc2ccc(Cl)cc2)cc1 (centres undefined)	21	24	41	29
O=C(N/N=C1\CC(c2ccccc2)Oc2ccccc21)c1ccccn1 (centres undefined)	0	-3	-8	1
COc1ccc(NC(=S)N(CCCN2CCCC2)Cc2cccn2Cc2ccc(Cl)cc2)cc1Cl	-31	87*	100*	-21
O=C1/C(=C/c2cccnc2)CCC/C1=C\c1cccnc1	-34	28	100*	63
C=CCc1ccc(OCCCCOc2ccc(C(=O)O)cc2)c(OC)c1	16	-15	-9	-18
COc1ccc2c(C(=O)CCl)c[nH]c2c1	.	.	.	-149
CO/N=C\c1cc(C(=O)c2ccc(Cl)cc2Cl)cn1C	6	60*	7	19
CSc1ccccc1NC(=O)c1cc(-c2cccnc2)nc2ccc(Br)cc12	0	1	21	104*
O=C(NCCc1ccccc1)c1cc2sccc2n1Cc1ccccc1	-15	7	-5	8
Cc1ccc(Nc2ccc(-n3ccnc3)nn2)cc1C	5	69*	32	29
